Structures can show the parent of a compound that is named as a salt. Values without a mark were called inactive.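 The calls were made as follows: for the amine columns active = adjusted P below 0.05 in both replicates with a change the same way and a mean fold change under 0.8 or over 1.25; inactive = the rest.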
system: Klebsiella aerogenes DSM 30053; experiment: fold change of Putrescine concentration vs plate DMSO controls (fold change (ratio)); higher = more amine produced, active = hit call of the paper (significant change in both replicates, either direction); details: incubation time: 27 h, anaerobic, 37 °C
Method in brief: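 In 80 µL wells, cultures of four gut bacterial strains in mGAM started at OD 0.1 before a 1:1 dilution and grew anaerobically at 37 °C for 27 h. Compounds were added to 20 µM final, except sweeteners at 50 µM final. After extraction of whole cultures with cold acetonitrile/methanol plus 0.1% formic acid and centrifugation, amines were measured by LC–triple-quadrupole MS in dynamic MRM mode against external calibration curves, with within-batch drift correction. Values give fold change over DMSO controls on the same plate, averaged across 2 biological replicates.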

Row | Compound | fold change of Putrescine concentration
1 | CN1CCC(=C2c3ccccc3CCc3cccnc32)CC1 [Azatadine maleate] (20 µM) | 1.01
2 | CC(=O)OC[C@H]1O[C@@H]([S-])[C@H](OC(C)=O)[C@@H](OC(C)=O)[C@@H]1OC(C)=O.CCP(CC)CC.[Au+] [Auranofin] (20 µM) | 0.89
3 | C=CCOC(Cn1ccnc1)c1ccc(Cl)cc1Cl (centres undefined) (20 µM) | 0.941
4 | CC[C@H](C)C(=O)O[C@H]1CCC=C2C=C[C@H](C)[C@H](CC[C@@H]3C[C@@H](O)CC(=O)O3)[C@H]21 [Mevastatin] (20 µM) | 1
5 | NS(=O)(=O)c1cc2c(cc1Cl)NC(Cc1ccccc1)NS2(=O)=O (centres undefined) [Benzylhydrochlorothiazide] (20 µM) | 0.971
6 | O=c1[nH]c(=O)n(C2CCCO2)cc1F (centres undefined) [Tegafur] (20 µM) | 1
7 | Cc1nn(C)c(Oc2ccccc2)c1/C=N/OCc1ccc(C(=O)OC(C)(C)C)cc1 (20 µM) | 1.06
8 | CS(=O)(=O)OCCCCOS(C)(=O)=O [Busulfan] (20 µM) | 0.962
9 | CCSc1ccc2c(c1)N(CCCN1CCN(C)CC1)c1ccccc1S2 [Thiethylperazine maleate] (20 µM) | 1.07
10 | Cc1ncc([N+](=O)[O-])n1C [Dimetridazole] (20 µM) | 1.01
11 | CC[C@@H]1C(=O)OC[C@@H]1Cc1cncn1C [Pilocarpine nitrate] (20 µM) | 1.01
12 | Clc1ccc(C(Cn2ccnc2)OCc2ccsc2Cl)c(Cl)c1 (centres undefined) [Tioconazole] (20 µM) | 1.01
13 | c1coc(CNc2ncnc3[nH]cnc23)c1 [Kinetin] (20 µM) | 1.01
14 | CC1(C)O[C@@H]2C[C@H]3[C@@H]4CCC5=CC(=O)CC[C@]5(C)[C@@]4(F)[C@@H](O)C[C@]3(C)[C@]2(C(=O)CCl)O1 [Halcinonide] (20 µM) | 0.994
15 | CC(=O)N[C@@H](CC(C)C)C(=O)O [N-Acetyl-L-leucine] (20 µM) | 1.01
16 | COc1cccc(CCc2ccccc2OCC(CN(C)C)OC(=O)CCC(=O)O)c1 (centres undefined) [Sarpogrelate hydrochloride] (20 µM) | 0.999
17 | CN1CCC(=C2c3ccccc3CCc3sccc32)CC1 [Pizotifen malate] (20 µM) | 1.01
18 | Oc1ccc2ccccc2c1N=Nc1ccccc1 [Sudan I (1-phenylazo-2-hydroxynaphthalene)] (20 µM) | 0.893
19 | CC(C)(C)c1ccc(C(=O)CCCN2CCC(OC(c3ccccc3)c3ccccc3)CC2)cc1 [Ebastine] (20 µM) | 1
20 | O=c1oc2cc(O)ccc2s1 [Tioxolone] (20 µM) | 0.997

Row | Compound | fold change of Putrescine concentration
21 | CCCOc1ccc(C(=O)OCCN(CC)CC)cc1N [Proparacaine hydrochloride] (20 µM) | 0.98
22 | CC(C)NC[C@H](O)COc1cccc2ccccc12 [(S)-(-)-Propranolol hydrochloride] (20 µM) | 0.993
23 | COc1cc(C(=O)NCc2ccc(OCCN(C)C)cc2)cc(OC)c1OC [Trimethobenzamide hydrochloride] (20 µM) | 0.835
24 | N[C@@H](Cc1cc(I)c(Oc2cc(I)c(O)c(I)c2)c(I)c1)C(=O)O [(L) Thyroxine] (20 µM) | 1
25 | O=C(NCC(O)CO)c1c(I)c(C(=O)NCC(O)CO)c(I)c(N(CCO)C(=O)CO)c1I (centres undefined) [Ioversol] (20 µM) | 0.975
26 | CCCCC[C@H](O)/C=C/[C@H]1[C@H](O)CC(=O)[C@@H]1CCCCCCC(=O)O [Alprostadil] (20 µM) | 1.01
27 | CC(C)(CO)[C@@H](O)C(=O)NCCCC(=O)O [Hopantenate calcium] (20 µM) | 0.995
28 | Cc1nnc(NS(=O)(=O)c2ccc(N)cc2)s1 [Sulfamethizole] (20 µM) | 0.981
29 | OC[C@H](O)C(O)[C@@H](O)CO [L-Arabinitol] (50 µM) | 1.02
30 | CN/C(=N\CCSCc1nc[nH]c1C)NC#N [Cimetidine] (20 µM) | 0.979
31 | CCN(CC)C(=O)/C(C#N)=C/c1cc(O)c(O)c([N+](=O)[O-])c1 [Entacapone] (20 µM) | 1.03
32 | OC(CNCC(O)C1CCc2cc(F)ccc2O1)C1CCc2cc(F)ccc2O1 (centres undefined) [Nebivolol hydrochloride] (20 µM) | 1.01
33 | CCN(CC)CC(=O)Nc1c(C)cccc1C [Lidocaine hydrochloride] (20 µM) | 1.01
34 | C[C@H](NCc1ccc(OCc2cccc(F)c2)cc1)C(N)=O [Safinamide] (20 µM) | 1
35 | CN(C)CCc1c[nH]c2ccc(Cn3cncn3)cc12 [Rizatriptan benzoate] (20 µM) | 1.01
36 | C[C@H]1C[C@@H]2[C@H]([C@@H](O)C[C@@]3(C)[C@H]2CC[C@]3(O)C(=O)CO)[C@@]2(C)C=CC(=O)C=C12 [Methylprednisolone, 6-alpha] (20 µM) | 1.05
37 | CC1COc2ccccc2N1C(=O)C(Cl)Cl (centres undefined) (20 µM) | 0.941
38 | C=C1c2cccc(O)c2C(O)=C2C(=O)[C@]3(O)C(O)=C(C(N)=O)C(=O)[C@@H](N(C)C)[C@@H]3[C@@H](O)[C@H]12 [Methacycline hydrochloride] (20 µM) | 0.486 (active)
39 | CCN1CCCC(OC(=O)C(c2ccccc2)c2ccccc2)C1 (centres undefined) [Piperidolate hydrochloride] (20 µM) | 1

— the supplement of paper PMC12494721
